# Laboratory results taken from the supplement of paper PMC8728848.
# About 410 targets per protein were measured; listed, in parts, are those with the strongest signals and a random draw of the rest.
# B1: his-Lectin-24A (Drosophila melanogaster) (protein)
# chain: MFRLSVLVLNLLLVSHEFSAGTAKIEIQPLPALCNGYCFPTLKPVMEYVAIHQDKWNTCTEILANEARKDQIQLNIQLDALKADVSNIKASQLSKDEKLDRMEREQFAMHESLETINRYLTVKLDRTKLQLEAIKNTMDYMKAQMDGYFSAINGVQCLQPGFEKIGDRYFYIEEDVELNWLDAQAKCRRMGGHLASIKTKQEFDAIVEKLDDSKSYFLGVNENTKTGDFVSAASGKSCLYHEWGPGEPHHNNDQERCVSILRKLMHVGNCTYEKRFICQYGI
# Columns and labels:
# Assay in all cases: glycan array binding signal (z-score within array); higher = stronger binding
# Conditions in all cases: glycan notation: IUPAC condensed, linker removed
# [1] = target: Gal(b1-4)GlcNAc(b1-6)[Gal(b1-4)GlcNAc(b1-3)]GalNAc
# Outline: (§1)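 Negative Z-scores can be read as non-binding. The Z-score is calculated within each array and then averaged across arrays of one protein sequence at different concentrations or buffers and across linkers. Arrays, 3228 in all, were curated from the Consortium for Functional Glycomics database and kept only where the protein sequence was available.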
# [2] = target: Gal3S(b1-4)[Fuc(a1-3)]GlcNAc6S
# Outline: as §1
# GalNAc3S(b1-4)GlcNAc3S = target: GalNAc3S(b1-4)GlcNAc3S
# Outline: as §1
# GalNAc4S6S(b1-4)GlcNAc = target: GalNAc4S6S(b1-4)GlcNAc
# Outline: as §1
# Glc(a1-4)Glc = target: Glc(a1-4)Glc
# Outline: as §1
# GlcA(b1-3)Gal = target: GlcA(b1-3)Gal
# Outline: as §1
# [3] = target: GlcNAc(a1-4)Gal(b1-4)GlcNAc(b1-3)Gal(b1-4)Glc
# Outline: as §1
# [4] = target: GlcNAc(b1-2)[GlcNAc(b1-4)]Man(a1-3)[GlcNAc(b1-4)][GlcNAc(b1-2)[GlcNAc(b1-6)]Man(a1-6)]Man(b1-4)GlcNAc(b1-4)[Fuc(a1-6)]GlcNAc
# Outline: as §1
# [5] = target: GlcNAc(b1-2)[GlcNAc(b1-6)]Man(a1-6)[GlcNAc(b1-2)Man(a1-3)]Man(b1-4)GlcNAc(b1-4)[Fuc(a1-6)]GlcNAc
# Outline: as §1
# [6] = target: GlcNAc(b1-3)Gal(b1-4)GlcNAc(b1-3)Gal(b1-4)GlcNAc(b1-3)Gal(b1-4)GlcNAc(b1-3)Gal(b1-4)GlcNAc(b1-2)Man(a1-3)[GlcNAc(b1-3)Gal(b1-4)GlcNAc(b1-3)Gal(b1-4)GlcNAc(b1-3)Gal(b1-4)GlcNAc(b1-3)Gal(b1-4)GlcNAc(b1-2)Man(a1-6)]Man(b1-4)GlcNAc(b1-4)GlcNAc
# Outline: as §1
# [7] = target: GlcNAc(b1-6)Gal(b1-4)GlcNAc
# Outline: as §1
# Kdn(a2-3)Gal(b1-3)GalNAc = target: Kdn(a2-3)Gal(b1-3)GalNAc
# Outline: as §1
# MurNAc(b1-4)GlcNAc = target: MurNAc(b1-4)GlcNAc
# Outline: as §1
# [8] = target: Neu5Ac(a2-3)Gal(b1-3)[GlcNAc(b1-6)]GalNAc
# Outline: as §1
# [9] = target: Neu5Ac(a2-3)Gal(b1-4)GlcNAc(b1-2)[Neu5Ac(a2-3)Gal(b1-4)GlcNAc(b1-4)]Man(a1-3)[GlcNAc(b1-4)][Neu5Ac(a2-3)Gal(b1-4)GlcNAc(b1-2)[Neu5Ac(a2-3)Gal(b1-4)GlcNAc(b1-6)]Man(a1-6)]Man(b1-4)GlcNAc(b1-4)GlcNAc
# Outline: as §1
# [10] = target: Neu5Ac(a2-3)Gal(b1-4)GlcNAc(b1-2)[Neu5Ac(a2-3)Gal(b1-4)GlcNAc(b1-6)]Man(a1-6)[Neu5Ac(a2-3)Gal(b1-4)GlcNAc(b1-2)Man(a1-3)][GlcNAc(b1-4)]Man(b1-4)GlcNAc(b1-4)GlcNAc
# Outline: as §1
# [11] = target: Neu5Ac(a2-6)Gal(b1-4)GlcNAc(b1-2)Man
# Outline: as §1
# [12] = target: Neu5Ac(a2-6)Gal(b1-4)GlcNAc(b1-2)Man(a1-3)[GlcNAc(b1-4)][Neu5Ac(a2-6)Gal(b1-4)GlcNAc(b1-2)Man(a1-6)]Man(b1-4)GlcNAc(b1-4)GlcNAc
# Outline: as §1
# [13] = target: Neu5Ac(a2-6)Gal(b1-4)GlcNAc(b1-2)Man(a1-3)[Man(a1-6)]Man(b1-4)GlcNAc(b1-4)GlcNAc
# Outline: as §1
# [14] = target: Neu5Ac(a2-6)Gal(b1-4)GlcNAc(b1-2)Man(a1-3)[Neu5Ac(a2-6)Gal(b1-4)GlcNAc(b1-2)Man(a1-6)]Man(b1-4)GlcNAc(b1-4)GlcNAc
# Outline: as §1
# [15] = target: Neu5Ac(a2-6)Gal(b1-4)GlcNAc(b1-2)Man(a1-6)Man(b1-4)GlcNAc(b1-4)GlcNAc
# Outline: as §1
# [16] = target: Neu5Ac(a2-6)Gal(b1-4)GlcNAc(b1-2)Man(a1-6)[Man(a1-3)]Man(b1-4)GlcNAc(b1-4)GlcNAc
# Outline: as §1
# [17] = target: Neu5Ac(a2-6)Gal(b1-4)GlcNAc(b1-3)Gal(b1-4)GlcNAc(b1-3)[Neu5Ac(a2-6)Gal(b1-4)GlcNAc(b1-3)Gal(b1-4)GlcNAc(b1-6)]GalNAc
# Outline: as §1
# [18] = target: Neu5Ac(a2-8)Neu5Ac(a2-3)Gal(b1-3)GalNAc(b1-4)[Neu5Ac(a2-3)]Gal(b1-4)Glc
# Outline: as §1
binder,measurement,setting,value
B1,glycan array binding signal (z-score),[1],0.403
same,glycan array binding signal (z-score),[2],0.382
same,glycan array binding signal (z-score),GalNAc3S(b1-4)GlcNAc3S,3.3
same,glycan array binding signal (z-score),GalNAc4S6S(b1-4)GlcNAc,6.71
same,glycan array binding signal (z-score),Glc(a1-4)Glc,-0.592
same,glycan array binding signal (z-score),GlcA(b1-3)Gal,0.317
same,glycan array binding signal (z-score),[3],2.7
same,glycan array binding signal (z-score),[4],2.05
same,glycan array binding signal (z-score),[5],1.69
same,glycan array binding signal (z-score),[6],0.615
same,glycan array binding signal (z-score),[7],0.608
same,glycan array binding signal (z-score),Kdn(a2-3)Gal(b1-3)GalNAc,0.552
same,glycan array binding signal (z-score),MurNAc(b1-4)GlcNAc,-0.281
same,glycan array binding signal (z-score),[8],-0.036
same,glycan array binding signal (z-score),[9],2.26
same,glycan array binding signal (z-score),[10],-0.362
same,glycan array binding signal (z-score),[11],-0.44
same,glycan array binding signal (z-score),[12],-1.2
same,glycan array binding signal (z-score),[13],-0.737
same,glycan array binding signal (z-score),[14],0.078
same,glycan array binding signal (z-score),[15],1.27
same,glycan array binding signal (z-score),[16],1.07
same,glycan array binding signal (z-score),[17],0.118
same,glycan array binding signal (z-score),[18],2.87
